± gives the standard deviation.
Assays:
[1] = test system: MILI (PIWIL2) piRISC loaded with L1MC piRNA (26 nt); test: pre-steady-state target cleavage rate (min^-1); guide: L1MC piRNA 5'p-UAACUAAAUACUAUGCAAGCUGUAGG; higher = faster piRNA-guided slicing of the target
How it was run: (§1)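 The method was Cleave-'n-Seq, in which uncleaved targets from a transcribed, DNA-blocked target RNA library were sequenced after exposure to active affinity-purified piRISC carrying one synthetic guide, with or without GTSF1 partner protein. Reactions contained 0.1 nM library, 1 nM piRISC and, where present, 500 nM GTSF1 in HEPES–potassium acetate buffer at 33 °C for 0–8 or 0–960 min. Reads were normalised to depth and to weakly complementary targets, three trials were pooled, and k3 was capped at 0.0001 min^-1. The pre-steady-state cleavage rate came from a burst-and-steady-state fit.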

[2] = test system: EfPiwi piRISC loaded with L1MC piRNA (26 nt); test: pre-steady-state target cleavage rate (min^-1); auxiliary factor: 500 nM Ephydatia muelleri Gtsf1; guide: L1MC piRNA 5'p-UAACUAAAUACUAUGCAAGCUGUAGG; MIWI and MILI are mouse PIWI proteins and EfPiwi is from a freshwater sponge; tags in brackets are library labels; higher = faster piRNA-guided slicing of the target
How it was run: as §1

[3] = auxiliary factor: 500 nM mouse GTSF1
[4] = auxiliary factor: none (no GTSF1)

UCCUGGUUCAGCUAGCAUAGUAUUUAGUUA
pre-steady-state target cleavage rate [1, 3]: 0.239 ± 0.026 | pre-steady-state target cleavage rate [1, 4]: 0.0116 ± 0.0027 | pre-steady-state target cleavage rate [2]: 0.0263 ± 0.0083

UCCUGGUAUAGCUUGCAUAGUAUUUAGUUA
pre-steady-state target cleavage rate [1, 3]: 0.252 ± 0.022 | pre-steady-state target cleavage rate [1, 4]: 0.011 ± 0.0024 | pre-steady-state target cleavage rate [2]: 0.0287 ± 0.0075

UCCUGCUACUGCAUGCAUAGUAUUUAGUUA
pre-steady-state target cleavage rate [1, 3]: 0.282 ± 0.025 | pre-steady-state target cleavage rate [1, 4]: 0.00943 ± 0.0022 | pre-steady-state target cleavage rate [2]: 0.00847 ± 0.0024

UCCUGGUACAGCUUGCAUAGUAUUUUCUAA
pre-steady-state target cleavage rate [1, 3]: 0.0489 ± 0.017 | pre-steady-state target cleavage rate [1, 4]: 0.00383 ± 0.0034 | pre-steady-state target cleavage rate [2]: 0.0055 ± 0.0029

UCCUGGAUCAGCAUGCAUAGUAUAUAGUUA
pre-steady-state target cleavage rate [1, 3]: 0.297 ± 0.018 | pre-steady-state target cleavage rate [1, 4]: 0.00579 ± 0.0027 | pre-steady-state target cleavage rate [2]: 0.00329 ± 0.0028

UCCUGGAACAGCUUGGCAUAGUAUUUAGUUA
pre-steady-state target cleavage rate [1, 3]: 0.48 ± 0.097 | pre-steady-state target cleavage rate [1, 4]: 0.00632 ± 0.0027 | pre-steady-state target cleavage rate [2]: 0.0094 ± 0.0031

UCCUGGAUGAGCAAGCAUAGUAUUUAGUUA
pre-steady-state target cleavage rate [1, 3]: 0.12 ± 0.014 | pre-steady-state target cleavage rate [1, 4]: 0.00601 ± 0.0021 | pre-steady-state target cleavage rate [2]: 0.0118 ± 0.0048

UCCUCGAUCAGCUUGCAUAGUAUUUAGUAA
pre-steady-state target cleavage rate [1, 3]: 0.269 ± 0.017 | pre-steady-state target cleavage rate [1, 4]: 0.00809 ± 0.0023 | pre-steady-state target cleavage rate [2]: 0.00989 ± 0.0033

UCCUGCUACUCGUUGCAUAGUAUUUAGUUA
pre-steady-state target cleavage rate [1, 3]: 0.242 ± 0.014 | pre-steady-state target cleavage rate [1, 4]: 0.0082 ± 0.0022 | pre-steady-state target cleavage rate [2]: 0.00936 ± 0.0038

UCCUCCUACAGCUUGCAUAGUAUUAUGUUA
pre-steady-state target cleavage rate [1, 3]: 0.15 ± 0.025 | pre-steady-state target cleavage rate [1, 4]: 0.00329 ± 0.0023 | pre-steady-state target cleavage rate [2]: 0.0049 ± 0.0026

UCCUGGUACAGCUUGCAUAGUAUUUGGUUA
pre-steady-state target cleavage rate [1, 3]: 0.205 ± 0.033 | pre-steady-state target cleavage rate [1, 4]: 0.0142 ± 0.0043 | pre-steady-state target cleavage rate [2]: 0.00525 ± 0.002

UCCUGGUACAGCUUGCAGAGUAUUUAGUUA
pre-steady-state target cleavage rate [1, 3]: 0.121 ± 0.026 | pre-steady-state target cleavage rate [1, 4]: 0.00836 ± 0.0028 | pre-steady-state target cleavage rate [2]: 0.00371 ± 0.0027

UCCUGCUACUGCUUGCAUACUAUUUAGUUA
pre-steady-state target cleavage rate [1, 3]: 0.0731 ± 0.011 | pre-steady-state target cleavage rate [1, 4]: 0.00293 ± 0.0023 | pre-steady-state target cleavage rate [2]: 0.00669 ± 0.0028

UCCUCCAACAGCAUGCAUAGUAUUUAGUUA
pre-steady-state target cleavage rate [1, 3]: 0.282 ± 0.016 | pre-steady-state target cleavage rate [1, 4]: 0.0108 ± 0.0025 | pre-steady-state target cleavage rate [2]: 0.0161 ± 0.0047

UCCUGGUUGAGCUUGCAUAGUAUUUAGUAA
pre-steady-state target cleavage rate [1, 3]: 0.196 ± 0.022 | pre-steady-state target cleavage rate [1, 4]: 0.00595 ± 0.0027 | pre-steady-state target cleavage rate [2]: 0.00604 ± 0.0023

UCCUGGUACAGCUUGGCAUAGUAUUUAGUUA
pre-steady-state target cleavage rate [1, 3]: 0.4 ± 0.093 | pre-steady-state target cleavage rate [1, 4]: 0.00473 ± 0.0036 | pre-steady-state target cleavage rate [2]: 0.05 ± 0.016

UCCUGGAUGUGCUUGCAUAGUAUUUAGUUA [g2:g20:cont:t1A]
pre-steady-state target cleavage rate [1, 3]: 0.142 ± 0.013 | pre-steady-state target cleavage rate [1, 4]: 0.00984 ± 0.0023 | pre-steady-state target cleavage rate [2]: 0.015 ± 0.0046

UCCUGCUACAGCUUGCAUAGUAUUUAAGUUA
pre-steady-state target cleavage rate [1, 3]: 0.365 ± 0.043 | pre-steady-state target cleavage rate [1, 4]: 0.00882 ± 0.0027 | pre-steady-state target cleavage rate [2]: 0.00777 ± 0.0034

UCCUCCUAGAGCUUGCUUAGUAUUUAGUUA
pre-steady-state target cleavage rate [1, 3]: 0.261 ± 0.014 | pre-steady-state target cleavage rate [1, 4]: 0.00563 ± 0.0022 | pre-steady-state target cleavage rate [2]: 0.0217 ± 0.0064

UCCUGGAUGUCGGUGCAUAGUAUUUAGUUA
pre-steady-state target cleavage rate [1, 3]: 0.0897 ± 0.011 | pre-steady-state target cleavage rate [1, 4]: 0.00862 ± 0.0023 | pre-steady-state target cleavage rate [2]: 0.00511 ± 0.0033

UCCUGGAUGAGUCUUGCAUAGUAUUUAGUUA
pre-steady-state target cleavage rate [1, 3]: 0.105 ± 0.016 | pre-steady-state target cleavage rate [1, 4]: 0.0093 ± 0.0029 | pre-steady-state target cleavage rate [2]: 0.00527 ± 0.0024

UCCUGGAUGAGCUUGCAUAGUAUCUAGUUA
pre-steady-state target cleavage rate [1, 3]: 0.131 ± 0.019 | pre-steady-state target cleavage rate [1, 4]: 0.00451 ± 0.0026 | pre-steady-state target cleavage rate [2]: 0.00844 ± 0.003

UCCUGGAUCAGCUUGGAUAGUAAUUAGUUA
pre-steady-state target cleavage rate [1, 3]: 0.167 ± 0.018 | pre-steady-state target cleavage rate [1, 4]: 0.00352 ± 0.0023 | pre-steady-state target cleavage rate [2]: 0.00256 ± 0.0025

UCCUGCUACAGGUAGCAUAGUAUUUAGUUA
pre-steady-state target cleavage rate [1, 3]: 0.367 ± 0.031 | pre-steady-state target cleavage rate [1, 4]: 0.00651 ± 0.0037 | pre-steady-state target cleavage rate [2]: 0.0207 ± 0.0042

UCCUGGAACACCUUGCUUAGUAUUUAGUUA
pre-steady-state target cleavage rate [1, 3]: 0.155 ± 0.028 | pre-steady-state target cleavage rate [1, 4]: 0.00581 ± 0.0019 | pre-steady-state target cleavage rate [2]: 0.0036 ± 0.0033
